# FadD28 FP inh = inhibitors of FadD28 bisubstrate probe binding, primary screen, biochemical, fluorescence polarization, single point; AID 588549, 2011; inhibition, % at 12.5 µM; Mycobacterium tuberculosis FadD28 fatty-acid-AMP ligase; hit rate 0.22% among 360,000; in the data active = inhibition above about 8.5%, passing the limit was not always enough
# FBA Mtb inh = Mtb FBA enzyme inhibitors, primary screen, biochemical, fluorescence, strain H37Rv | inhibition, % at 1 µM | Fructose-bisphosphate aldolase (Mycobacterium tuberculosis (strain ATCC 25618 / H37Rv)), … | AID 588726, 2011 | purified M. tuberculosis FBA, fluorescence read-out | hit rate 2.3% among 360,000;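 note: 0% = vehicle and 100% = reference inhibitor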
# Target sequence (P9WQA3 whole entry, looked up): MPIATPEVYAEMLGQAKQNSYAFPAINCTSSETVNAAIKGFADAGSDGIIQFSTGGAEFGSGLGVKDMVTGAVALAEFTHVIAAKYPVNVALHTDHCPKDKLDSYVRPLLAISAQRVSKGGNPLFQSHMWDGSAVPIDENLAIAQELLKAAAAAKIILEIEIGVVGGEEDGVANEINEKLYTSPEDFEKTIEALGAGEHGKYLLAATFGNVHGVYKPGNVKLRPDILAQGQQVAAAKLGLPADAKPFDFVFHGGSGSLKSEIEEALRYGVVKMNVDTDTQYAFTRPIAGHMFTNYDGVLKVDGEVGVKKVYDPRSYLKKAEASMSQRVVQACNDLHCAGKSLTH
# SARS 3CLpro inh = SARS-CoV 3CLpro protease inhibitors, primary screen, biochemical, quenched FRET. hit rate 0.14% among 290,000. recombinant SARS-CoV 3CLpro, quenched FRET peptide cleavage. AID 1706, 2009. inhibition, % at 6 µM. Replicase polyprotein 1ab (Severe acute respiratory syndrome coronavirus), P0C6X7; in the data active = inhibition above about 12%
# GDH-TPI counter-1 = GDH-TPI coupling enzyme inhibitors, primary screen, artefact control for M. tuberculosis FBA inhibitor project, biochemical, absorbance, full deck. inhibition, % at 4.8 µM. hit rate 1.2% among 360,000. GDH-TPI coupled enzyme counterscreen, NADH absorbance; in the data active = inhibition above about 30%;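 note: 0% = DMSO wells and 100% = wells lacking the enzyme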
# BioA inh = M. tuberculosis BioA enzyme inhibitors, primary screen, biochemical, plate reader, single point, HTS; purified M. tuberculosis BioA enzyme; AID 602481, 2012; 7,8-diaminopelargonic acid synthase BioA (Mycobacterium tuberculosis); hit rate 0.096% among 360,000; inhibition, % at 9.99 µM; in the data active = inhibition above about 40%
# Mtb FBA inh conf = M. tuberculosis aldolase blockers, biochemical, fluorescence, strain H37Rv, confirmation; shares compounds with FBA Mtb inh; purified M. tuberculosis FBA, fluorescence read-out; inhibition, % at 1 µM; hit rate 78% among 5,600; AID 651616, 2012;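 note: 0% = vehicle wells and 100% = reference inhibitor wells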
# GDH-TPI counter-2 = GDH-TPI coupling enzyme inhibitors, artefact control for M. tuberculosis FBA inhibitor project, biochemical, fluorescence, high throughput. inhibition, % at 1 µM. AID 652141, 2013. hit rate 81% among 5,600. GDH-TPI coupled enzyme counterscreen. shares compounds with FBA Mtb inh; in the data active = inhibition above about 10%
# Starred values were filed as active, the others as inactive; . = no result given; + = active, no number. An excerpt weighted towards active compounds, which were near 3.1% of everything screened. Cut-off read from the data, not from the text of the source, unless noted: active = inhibition above about 27%; inactive = the rest.
SMILES,FadD28 FP inh,FBA Mtb inh,SARS 3CLpro inh,GDH-TPI counter-1,BioA inh,Mtb FBA inh conf,GDH-TPI counter-2
OC(c1cccc(Cl)c1)c1ncc(-c2cccc3ccccc23)[nH]1 (configuration not stated),-5,37*,.,7,0,146*,103*
Cn1c(-c2ccc(CN3CCCCC3)o2)nc2ccccc21,-3,33*,7,4,0,20,12*
O=c1cc(CN2CCN(C/C=C/c3ccccc3)CC2)c2cc(O)c(-c3ccccc3)cc2o1,-5,0,0,0,2,.,.
CC1(C)Oc2ccc3ccc(=O)oc3c2C[C@H]1O[C@@H]1O[C@H](CO)[C@@H](O)[C@H](O)[C@H]1O,-1,55*,.,11,-1,22,12*
COCCCNC(=O)CCc1c(C)nc2c(c(C)nn2-c2ccc(C)cc2)c1C,-1,56*,5,7,8,71*,77*
Cc1ccc(-c2cc[n+](Cc3ccccc3)cc2)cc1,-2,67*,3,10,.,+,+
CNc1ccccc1C(=O)OC(C)C(=O)Nc1ccc(S(=O)(=O)N2CCCC2)cc1 (configuration not stated),1,39*,1,-1,0,-2,-4
C/C(=N\NC(=S)Nc1cccc(C)c1)c1cc2ccccc2o1,-3,2,1,22,.,.,.
COc1cccc2cc(-c3n[nH]c(=S)n3C)oc12,-2,42*,2,1,0,1,-4
Cc1nn(CC(=O)Nc2ccc3c(c2)nc(CCN2CCCCC2)n3C)c(=O)c2ccccc12,-3,10,4,-4,0,.,.
O=C1CCCC2=C1C(c1ccco1)Nc1ccc3ccccc3c12 (configuration not stated),2,95*,-2,22,-2,110*,77*
O=C(c1ccccc1)N1C[C@@H]2[C@H](c3ccccc31)[C@H](CO)N2C(=O)Nc1ccccc1Cl,.,.,.,.,5,.,.
COc1cccc(-c2cn(CC[C@H]3CC[C@@H](NC(=O)CC4CC4)[C@@H](CO)O3)nn2)c1,.,.,.,.,3,.,.
c1ccc2c(c1)NC(c1ccncc1)n1c-2nc2ccccc21 (configuration not stated),-1,56*,-5,11,-1,0,-5
O=C(C[C@H]1C[C@H]2c3cc(NC(=O)NC4CCCC4)ccc3O[C@H]2[C@H](CO)O1)NCc1ccc2c(c1)OCO2,.,.,.,.,-2,.,.
c1ccc(-c2cn3c(n2)-c2ccccc2C3)cc1,-3,48*,-1,-1,0,132*,106*
Nc1nc2c(c(=O)[nH]1)CN(Cc1ccccc1)CC2,-1,53*,.,20,3,108*,99*
COc1ccccc1C1=NN(C2=NN=C(N)Cc3ncnn32)C(O)(C(F)(F)F)C1 (configuration not stated),-1,35*,-3,4,.,9,1
C[C@H](CO)N1C[C@H](C)[C@@H](CN(C)S(=O)(=O)c2ccc(Cl)cc2)OCCCC[C@H](C)Oc2ccc(NC(=O)c3ccncc3)cc2C1=O,.,.,.,.,0,.,.
CCC(C)n1c(C)nc2c(c1=O)c1nc3ccccc3nc1n2CCC1=CCCCC1 (configuration not stated),-3,32*,-2,20,.,+,+
COc1ccccc1Oc1c(C)oc2c(CN3CCN(CCO)CC3)c(O)ccc2c1=O,.,.,9,.,2,.,.
C[C@H]1CN([C@@H](C)CO)C(=O)c2cc(NS(=O)(=O)c3ccc(F)cc3)ccc2O[C@@H]1CN(C)Cc1ccc(-c2ccccc2)cc1,.,.,.,.,0,.,.
Cc1nn(-c2ccccc2)nc1C(=O)OCC(=O)N1CCC(C)CC1,0,28*,.,-1,0,94*,77*
CCNC(=O)C[C@H]1CC[C@H]2[C@@H](COc3ccc(NC(=O)c4ccccc4Cl)cc3C(=O)N2C)O1,.,.,.,.,0,.,.
Nc1nc(N)c2cc(Sc3cccc(C(F)(F)F)c3)ccc2n1,-15,52*,.,7,2,+,177*
SMILES,FadD28 FP inh,FBA Mtb inh,SARS 3CLpro inh,GDH-TPI counter-1,BioA inh,Mtb FBA inh conf,GDH-TPI counter-2
CC(C)NC(=O)Nc1ccc2c(c1)C(=O)N([C@H](C)CO)C[C@H](C)[C@@H](CN(C)C(=O)NC(C)C)OCCCC[C@@H](C)O2,.,.,.,.,-2,.,.
N#Cc1ccc(-c2ccc(OCC(O)CN3CCCCC3)cc2)cc1 (configuration not stated),0,58*,-3,7,0,116*,81*
Cc1ccc(S(=O)(=O)Nc2ccc3c(c2)C(=O)N([C@@H](C)CO)C[C@H](C)[C@@H](CN(C)C(=O)Nc2ccc4c(c2)OCO4)OCCCC[C@H](C)O3)cc1,.,.,.,.,-1,.,.
CC(C)c1nc(C(N)=O)c2[nH]c(=O)n(-c3ccc(F)cc3)c2n1,-2,32*,-2,19,-1,+,+
COc1ccc(COc2ccc3ccc(=O)oc3c2)cc1,.,6,0,11,-1,.,.
O=C(CCCN1C(=O)/C(=C/c2cccs2)SC1=S)Nc1ccc(O)c(C(=O)O)c1,.,.,6,.,.,.,.
O=C(Nc1ccc(-c2nc3c(ccc4ccccc43)o2)cc1)c1ccco1,-3,54*,-1,48*,-2,107*,103*
CCC(=O)N1C[C@@H](C)[C@H](OC)CN(C)C(=O)c2ccc(NC(=O)C3CCOCC3)cc2OC[C@H]1C,.,.,.,.,-1,.,.
Cc1ccc(C2C=C(c3ccccc3)Nc3ncnn32)cc1 (configuration not stated),-1,30*,.,0,-1,38*,26*
Cc1cc(C)c(C#N)c(N2CCCC2)n1,1,30*,-2,13,0,135*,92*
CCN(CC)CCNC(=O)c1cc2c(-c3cccc(OC)c3)nn(C)c2s1,-10,60*,-5,23,.,173*,129*
C[C@H](O)C#Cc1cnc2c(c1)C(=O)N([C@H](C)CO)C[C@@H](C)[C@@H](CN(C)C(=O)CN1CCOCC1)O2,.,.,.,.,1,.,.
CCOC(=O)c1c(C)oc2c1c(CN1CCN(CCO)CC1)c(O)c1ccccc12,-2,3,4,4,.,.,.
COCCNC(=O)c1cc2c(s1)-c1ccc(Cl)cc1SC2,-7,46*,2,3,-1,174*,160*
CN1[C@@H]2Cn3c(ccc(-c4ccc(F)cc4)c3=O)[C@H]1[C@@H](C(=O)N1CCCCC1)[C@@H]2CO,.,.,.,.,-1,.,.
CNc1cc(-c2cnn(CC(C)C)c2)ncn1,1,8,.,3,0,.,.

# Source: PubChem
